This passage reports log2 fold change results from the supplement of paper PMC10849652.

Of roughly 7,900 targets only a part is listed; those with a hit were picked by preference. About 0.6% of all pairs of compound and target were hits. A number with no mark means an inactive call.

Common to all, as to test: log2 fold change, soluble protein after heating vs DMSO (PISA); higher = thermal stabilisation; K562 cells, 10 uM, 30 min; active = over 0.2 and 3.5 SD of the protein, either way, in both replicates (recomputed)
Compound in experiment [1]: NC(=O)Nc1cc(-c2cccc(F)c2)sc1C(=O)N[C@H]1CCCNC1
In short, it runs like this: (§1)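 K562 cells at 2×10^6 cells/mL were given 10 μM compound for 30 min. Aliquots then went through 3 min of heating across 48°C-58°C, were pooled, and were extracted in PBS with 0.5% NP-40 at 4°C, and the supernatant after 21,000xg for 90 min was quantified by TMTpro 16plex LC-MS/MS with channel sums equalised. Thermal stability relative to control samples, from duplicates, is given as log2 fold change.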

Compound in experiment [2]: NC(=O)c1cnc(N[C@@H]2CCCC[C@@H]2N)nc1Nc1cccc(-n2nccn2)c1
In short, it runs like this: as §1

Compound in experiment [3]: NC1(c2ccc(-c3nc4ccn5c(=O)[nH]nc5c4cc3-c3ccccc3)cc2)CCC1
An outline of the steps:
as §1

Compound in experiment [4]: NCC(=O)Nc1ccc(-n2nc(C(F)(F)F)cc2-c2ccc3c(ccc4ccccc43)c2)cc1
An outline of the steps:
as §1

Compound in another experiment: Nc1ccccc1NC(=O)c1ccc(CNC(=O)OCc2cccnc2)cc1 [entinostat]
An outline of the steps:
as §1

Compound in the next experiment: O=C(CCCCCCC(=O)Nc1ccccc1)NO [vorinostat]
An outline of the steps: as §1

Compound in a further experiment: O=C(CCCCCCNC(=O)c1cnc(N(c2ccccc2)c2ccccc2Cl)nc1)NO [citarinostat]
An outline of the steps: as §1

Compound in the next experiment: O=C(O)c1ccc2c(c1)nc(Nc1cccc(Cl)c1)c1ccncc12 [silmitasertib]
In short, it runs like this:
as §1

Compound in experiment [5]: O=C1NC(=O)C(c2cnc3ccccn23)=C1c1cn2c3c(cc(F)cc13)CN(C(=O)N1CCCCC1)CC2
In short, it runs like this: as §1

Compound in experiment [6]: c1cc(OCCN2CCCCC2)cc(-c2n[nH]c3ccc(-c4nnc[nH]4)cc23)c1
An outline of the steps:
as §1

Compound in a further experiment: c1cn2cc(-c3ccc4cn[nH]c4c3)nc(Nc3ccc(N4CCOCC4)cc3)c2n1 [entospletinib]
An outline of the steps: as §1

Sequence of UniProt Q96MX0 (Q96MX0 whole entry, looked up): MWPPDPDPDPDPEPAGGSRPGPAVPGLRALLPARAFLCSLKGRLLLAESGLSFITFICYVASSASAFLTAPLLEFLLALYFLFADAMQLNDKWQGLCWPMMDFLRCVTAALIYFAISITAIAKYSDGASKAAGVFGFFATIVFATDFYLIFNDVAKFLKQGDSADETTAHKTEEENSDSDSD
Sequence of UniProt Q96RR4 (Q96RR4 whole entry, looked up): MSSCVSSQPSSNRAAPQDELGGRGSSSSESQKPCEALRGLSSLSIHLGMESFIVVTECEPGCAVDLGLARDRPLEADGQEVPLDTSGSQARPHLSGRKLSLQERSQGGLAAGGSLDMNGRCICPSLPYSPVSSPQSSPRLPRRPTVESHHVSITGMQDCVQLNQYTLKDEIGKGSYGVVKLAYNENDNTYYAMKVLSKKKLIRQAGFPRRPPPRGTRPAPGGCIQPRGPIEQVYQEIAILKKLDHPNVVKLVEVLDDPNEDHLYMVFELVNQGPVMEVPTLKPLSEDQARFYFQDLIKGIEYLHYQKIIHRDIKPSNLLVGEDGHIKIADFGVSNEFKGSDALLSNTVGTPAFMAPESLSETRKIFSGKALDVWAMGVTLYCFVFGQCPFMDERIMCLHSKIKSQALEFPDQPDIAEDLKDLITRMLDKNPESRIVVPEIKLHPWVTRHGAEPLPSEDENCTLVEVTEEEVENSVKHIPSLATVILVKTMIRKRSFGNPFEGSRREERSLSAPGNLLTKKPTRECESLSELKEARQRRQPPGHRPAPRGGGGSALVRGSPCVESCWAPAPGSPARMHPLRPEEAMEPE
Sequence of UniProt Q00537 (Q00537 whole entry, looked up): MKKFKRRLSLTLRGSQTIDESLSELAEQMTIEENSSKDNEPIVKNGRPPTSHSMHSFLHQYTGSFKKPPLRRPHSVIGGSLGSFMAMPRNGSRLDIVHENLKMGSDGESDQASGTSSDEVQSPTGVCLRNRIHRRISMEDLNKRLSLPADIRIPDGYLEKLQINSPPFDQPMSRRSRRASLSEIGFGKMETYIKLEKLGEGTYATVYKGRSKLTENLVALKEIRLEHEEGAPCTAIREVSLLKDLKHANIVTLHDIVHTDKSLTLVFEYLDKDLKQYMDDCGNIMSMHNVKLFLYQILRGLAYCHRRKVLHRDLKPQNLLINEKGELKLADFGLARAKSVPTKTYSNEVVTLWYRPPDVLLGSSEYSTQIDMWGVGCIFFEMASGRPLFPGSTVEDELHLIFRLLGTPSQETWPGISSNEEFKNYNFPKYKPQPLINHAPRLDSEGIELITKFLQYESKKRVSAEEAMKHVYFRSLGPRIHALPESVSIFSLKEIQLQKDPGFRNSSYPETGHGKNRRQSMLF
Sequence of UniProt Q99627 (Q99627 whole entry, looked up): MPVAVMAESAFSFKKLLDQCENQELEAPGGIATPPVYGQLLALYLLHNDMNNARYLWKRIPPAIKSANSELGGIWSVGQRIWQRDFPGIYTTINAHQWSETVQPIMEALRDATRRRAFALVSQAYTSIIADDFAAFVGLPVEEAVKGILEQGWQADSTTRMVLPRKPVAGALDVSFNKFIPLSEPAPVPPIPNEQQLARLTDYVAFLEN
Sequence of UniProt P35520 (P35520 whole entry, looked up): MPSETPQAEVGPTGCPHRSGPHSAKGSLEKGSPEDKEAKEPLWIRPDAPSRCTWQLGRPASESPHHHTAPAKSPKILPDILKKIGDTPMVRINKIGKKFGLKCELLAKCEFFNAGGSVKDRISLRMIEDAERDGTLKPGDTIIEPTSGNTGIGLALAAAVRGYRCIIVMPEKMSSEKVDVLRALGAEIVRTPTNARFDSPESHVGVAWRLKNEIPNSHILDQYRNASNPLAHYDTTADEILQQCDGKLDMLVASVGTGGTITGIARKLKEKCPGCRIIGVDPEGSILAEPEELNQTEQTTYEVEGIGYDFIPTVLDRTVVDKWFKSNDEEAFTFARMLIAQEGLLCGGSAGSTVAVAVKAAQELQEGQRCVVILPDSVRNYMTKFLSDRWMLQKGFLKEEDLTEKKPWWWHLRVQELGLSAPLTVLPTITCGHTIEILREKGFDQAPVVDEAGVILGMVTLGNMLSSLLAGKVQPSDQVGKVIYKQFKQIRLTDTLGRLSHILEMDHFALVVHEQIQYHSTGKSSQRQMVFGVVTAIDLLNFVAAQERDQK
Sequence of UniProt Q9H444 (Q9H444 whole entry, looked up): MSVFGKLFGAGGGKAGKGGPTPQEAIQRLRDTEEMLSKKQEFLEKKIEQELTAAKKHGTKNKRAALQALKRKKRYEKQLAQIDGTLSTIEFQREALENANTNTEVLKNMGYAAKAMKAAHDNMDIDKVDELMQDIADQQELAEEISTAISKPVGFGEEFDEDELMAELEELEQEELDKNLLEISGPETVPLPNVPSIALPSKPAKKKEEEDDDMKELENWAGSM
Sequence of UniProt P21127 (P21127 whole entry, looked up): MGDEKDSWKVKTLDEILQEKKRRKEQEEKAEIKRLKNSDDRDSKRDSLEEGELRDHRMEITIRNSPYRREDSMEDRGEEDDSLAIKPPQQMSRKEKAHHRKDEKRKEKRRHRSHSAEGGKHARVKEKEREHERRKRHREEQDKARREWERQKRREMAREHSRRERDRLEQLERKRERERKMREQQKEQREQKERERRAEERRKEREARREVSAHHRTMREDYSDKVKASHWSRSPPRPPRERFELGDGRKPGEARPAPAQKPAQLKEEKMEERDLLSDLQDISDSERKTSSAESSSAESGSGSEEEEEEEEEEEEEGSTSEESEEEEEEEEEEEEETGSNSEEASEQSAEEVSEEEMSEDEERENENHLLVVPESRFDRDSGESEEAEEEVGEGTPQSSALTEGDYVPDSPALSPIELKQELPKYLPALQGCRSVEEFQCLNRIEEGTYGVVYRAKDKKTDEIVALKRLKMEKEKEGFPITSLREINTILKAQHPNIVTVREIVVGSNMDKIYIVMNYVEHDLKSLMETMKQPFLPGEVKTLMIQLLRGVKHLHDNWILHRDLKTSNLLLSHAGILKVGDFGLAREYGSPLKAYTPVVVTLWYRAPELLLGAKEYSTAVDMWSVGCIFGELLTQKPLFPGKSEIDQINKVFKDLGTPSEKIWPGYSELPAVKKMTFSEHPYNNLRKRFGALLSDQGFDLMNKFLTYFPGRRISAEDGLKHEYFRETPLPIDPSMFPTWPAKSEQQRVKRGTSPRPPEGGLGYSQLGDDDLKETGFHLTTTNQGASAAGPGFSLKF
Sequence of UniProt Q14004 (Q14004 whole entry, looked up): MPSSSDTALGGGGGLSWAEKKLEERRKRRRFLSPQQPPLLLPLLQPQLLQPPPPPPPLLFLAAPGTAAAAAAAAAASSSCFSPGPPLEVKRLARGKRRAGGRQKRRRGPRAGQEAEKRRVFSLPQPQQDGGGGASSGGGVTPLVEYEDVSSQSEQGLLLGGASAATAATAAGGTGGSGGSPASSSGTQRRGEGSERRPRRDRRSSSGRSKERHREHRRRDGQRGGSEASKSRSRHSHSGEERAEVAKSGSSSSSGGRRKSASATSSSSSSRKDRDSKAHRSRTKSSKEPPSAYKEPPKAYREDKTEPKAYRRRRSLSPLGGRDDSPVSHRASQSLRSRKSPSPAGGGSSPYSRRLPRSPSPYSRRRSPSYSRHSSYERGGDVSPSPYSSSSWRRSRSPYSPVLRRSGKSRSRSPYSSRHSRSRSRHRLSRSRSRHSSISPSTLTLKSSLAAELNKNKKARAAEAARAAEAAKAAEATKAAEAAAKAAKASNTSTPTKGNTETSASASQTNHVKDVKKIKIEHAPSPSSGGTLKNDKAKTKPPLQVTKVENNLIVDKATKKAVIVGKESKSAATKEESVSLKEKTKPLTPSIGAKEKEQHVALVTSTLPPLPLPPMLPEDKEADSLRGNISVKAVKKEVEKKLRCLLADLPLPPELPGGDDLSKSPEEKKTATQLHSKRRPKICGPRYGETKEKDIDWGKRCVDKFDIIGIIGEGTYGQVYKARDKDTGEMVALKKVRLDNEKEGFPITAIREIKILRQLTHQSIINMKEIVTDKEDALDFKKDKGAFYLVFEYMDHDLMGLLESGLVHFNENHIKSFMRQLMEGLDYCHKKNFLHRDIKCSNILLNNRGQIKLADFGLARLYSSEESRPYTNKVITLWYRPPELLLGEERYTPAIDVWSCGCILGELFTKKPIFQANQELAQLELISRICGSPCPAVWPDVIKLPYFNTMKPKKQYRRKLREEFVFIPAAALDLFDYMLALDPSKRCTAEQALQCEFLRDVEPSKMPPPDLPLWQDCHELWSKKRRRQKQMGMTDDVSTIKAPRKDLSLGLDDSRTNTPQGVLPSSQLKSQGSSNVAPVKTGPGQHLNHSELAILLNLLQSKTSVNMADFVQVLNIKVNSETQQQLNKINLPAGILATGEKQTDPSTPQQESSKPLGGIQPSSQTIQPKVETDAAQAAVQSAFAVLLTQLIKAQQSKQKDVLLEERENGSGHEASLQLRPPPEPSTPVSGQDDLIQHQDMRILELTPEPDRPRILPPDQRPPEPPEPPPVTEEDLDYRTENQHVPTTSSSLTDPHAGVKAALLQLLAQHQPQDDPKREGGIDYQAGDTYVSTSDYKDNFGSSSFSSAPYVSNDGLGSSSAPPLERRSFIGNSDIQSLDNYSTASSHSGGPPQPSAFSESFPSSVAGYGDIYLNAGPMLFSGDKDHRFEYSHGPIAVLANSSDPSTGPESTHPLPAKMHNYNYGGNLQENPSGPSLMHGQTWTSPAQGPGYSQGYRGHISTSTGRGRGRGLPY
Sequence of UniProt Q01459 (Q01459 whole entry, looked up): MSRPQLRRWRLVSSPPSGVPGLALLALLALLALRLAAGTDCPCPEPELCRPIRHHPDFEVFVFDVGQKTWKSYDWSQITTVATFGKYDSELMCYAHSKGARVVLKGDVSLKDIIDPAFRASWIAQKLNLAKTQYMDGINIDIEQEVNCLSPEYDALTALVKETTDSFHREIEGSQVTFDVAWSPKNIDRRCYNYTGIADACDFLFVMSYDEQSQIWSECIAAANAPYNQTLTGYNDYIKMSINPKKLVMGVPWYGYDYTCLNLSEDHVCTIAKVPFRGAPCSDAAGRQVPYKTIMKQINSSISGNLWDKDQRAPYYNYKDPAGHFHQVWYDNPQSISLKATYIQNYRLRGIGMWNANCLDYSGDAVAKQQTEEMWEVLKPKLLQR

On to CLPTM1L (UniProt Q96KA5), for which the log2 fold change in [1] is -0.007; in [2], 0.007; in experiment [3] it was -0.148; in [4] it was -0.019; with entinostat, 0.025; with vorinostat it was 0.023. For the same target, the log2 fold change with citarinostat was 0.044; in the experiment with silmitasertib it was 0.02; in [5] it was -0.072; in [6] it was 0.002; with entospletinib it was -0.025.

For COPS8 (UniProt Q99627), the log2 fold change in experiment [1] is 0.02; in [2], 0.038; in [3], -0.042; in [4] it was 0.043; in the experiment with entinostat it was 0.034; with vorinostat, 0.041. Further, the log2 fold change is 0.056 with citarinostat; 0.044 with silmitasertib; -0.077 in experiment [5]; 0.018 in experiment [6]; 0 in the experiment with entospletinib.

In the case of CAMKK2 (UniProt Q96RR4), the log2 fold change in experiment [1] was -0.088; in experiment [2], -0.389; in experiment [3], -0.113; in experiment [4], -0.047; with entinostat, 0.015; with vorinostat, 0.323. Moreover, the log2 fold change in the experiment with citarinostat is -0.144; with silmitasertib it was 0.128; in experiment [5], -0.038; in experiment [6], 0.036; with entospletinib, 0.011.

On to CHMP4B (UniProt Q9H444), for which the log2 fold change in experiment [1] was 0.255 (active); in experiment [2], -0.011; in [3], -0.065; in experiment [4], -0.001; with entinostat, 0.108; with vorinostat it was 0.024. For the same target, the log2 fold change was -0.044 with citarinostat; -0.016 with silmitasertib; 0.014 in experiment [5]; 0.022 in [6]; 0.044 in the experiment with entospletinib.

Regarding CDK11B (UniProt P21127), the log2 fold change in experiment [1] is -0.114; in [2] it was -0.012; in [3], 0.031; in experiment [4], 0.006; with entinostat, -0.111; with vorinostat, 0.064. The log2 fold change with citarinostat was -0.047; in the experiment with silmitasertib it was -0.061; in experiment [5], 0.072; in experiment [6], -0.301; with entospletinib it was 0.14.

Consider CHKA (UniProt P35790), for which the log2 fold change in [1] was 0.015; in experiment [2] it was -0.316 (active); in experiment [3], 0.014; in experiment [4] it was 0.012; with entinostat, -0.023; with vorinostat, -0.034. Also, the log2 fold change is -0.055 with citarinostat; 0.013 with silmitasertib; -0.011 in experiment [5]; -0.012 in [6]; 0.021 in the experiment with entospletinib.

For CDK17 isoform 2 (UniProt Q00537), the log2 fold change in [1] is -0.066; in [2], -0.258; in experiment [3], -0.04; in experiment [4] it was -0.074; in the experiment with entinostat it was 0.035; with vorinostat, -0.114. Also, the log2 fold change was -0.245 in the experiment with citarinostat; 0.088 with silmitasertib; 0.321 in experiment [5]; -0.083 in experiment [6]; 0.067 with entospletinib.

Take CBS (UniProt P35520): the log2 fold change is -0.008 in experiment [1]; 0.006 in [2]; -0.025 in [3]; 0.016 in [4]; -0.033 in the experiment with entinostat; -0.031 with vorinostat. In addition, the log2 fold change with citarinostat is -0.058; in the experiment with silmitasertib it was -0.038; in experiment [5] it was -0.027; in [6], 0.027; in the experiment with entospletinib it was 0.016.

For the target CMTM3 (UniProt Q96MX0), the log2 fold change in [1] is -0.056; in experiment [2], -0.033; in experiment [3], -0.08; in experiment [4], 0.072; with entinostat, -0.03; with vorinostat it was -0.087. In addition, the log2 fold change with citarinostat is -0.118; in the experiment with silmitasertib, 0.009; in [5] it was 0.096; in experiment [6], -0.189; in the experiment with entospletinib it was 0.043.

Regarding CDK13 (UniProt Q14004), the log2 fold change in [1] was -0.032; in experiment [2] it was -0.007; in [3], -0.063; in experiment [4], 0.042; in the experiment with entinostat, 0; in the experiment with vorinostat, 0.018. In addition, the log2 fold change in the experiment with citarinostat was 0.013; with silmitasertib, -0.018; in experiment [5], 0.035; in [6], -0.196; with entospletinib, 0.065.

In the case of CDK12 (UniProt Q9NYV4), the log2 fold change in [1] was -0.002; in [2] it was 0.005; in [3] it was 0.06; in experiment [4], 0.01; in the experiment with entinostat it was 0.005; with vorinostat, 0.089. The log2 fold change was -0.051 with citarinostat; -0.081 with silmitasertib; 0.179 in [5]; -0.242 in [6]; 0.058 in the experiment with entospletinib.

CTBS (UniProt Q01459): the log2 fold change is 0.088 in [1]; -0.046 in [2]; -0.268 in [3]; -0.002 in experiment [4]; 0.058 with entinostat; -0.017 in the experiment with vorinostat. Further, the log2 fold change is -0.026 in the experiment with citarinostat; -0.003 with silmitasertib; 0.051 in experiment [5]; -0.023 in experiment [6]; 0.049 with entospletinib.

As to CDK8 (UniProt P49336), the log2 fold change in [1] is -0.038; in experiment [2], 0.011; in [3], 0.036; in experiment [4], 0.014; in the experiment with entinostat, -0.152; with vorinostat, 0.038. Moreover, the log2 fold change with citarinostat was -0.002; with silmitasertib, 0.175; in experiment [5], 0.036; in experiment [6], -0.019; with entospletinib it was -0.037.
